# This excerpt belongs to a sample that is enriched for hits.
# KDM5B inh: blocks human KDM5B histone demethylase activity | Q9UGL1 | KDM5B demethylase, FDH-coupled NADH fluorescence (FDH is formaldehyde dehydrogenase) | Potency, µM (titrated, usually from 57.7 µM), most hits filed as inhibitors | 220,000 tested, 2.6% active | AID 1347165; active = well fitted inhibition curve with a large enough effect; also: 0% is about no effect; nearly all actives have a fitted effect of over 70% in size
#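 KDM5BΔAP (200 nM final) in 50 mM HEPES pH 7.5, 0.01% Tween-20 was preincubated 10 min at RT with compound over a concentration range. Substrate mix (H3K4me3 12.5 µM, α-KG 25 µM, Fe²⁺, ascorbate, NAD⁺, FDH) was added, and NADH fluorescence change over 30 min gave dose-response curves.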
# Numbers without * were called inactive; i = inactive. Potency is read from the fitted curve at half-maximal effect.
SMILES,KDM5B inh
CCOc1ccc(Nc2oc(-c3ccc(OCC)cc3)nc2C#N)cc1,i
O=C(Cc1c[nH]c2ncc(-c3ccsc3)cc12)N1CCOCC1,32µM*
Cc1ccc(C)c(/C(O)=C2\C(=O)C(=O)N(c3nnc(C)s3)C2c2ccccc2)c1 (stereo unspecified),i
CC(C)C(=O)/C(C#N)=C\c1ccc(OCc2cccc(F)c2)cc1,i
Clc1ccc(-c2nnc([C@H]3CCN(Cc4ccccc4)C3)o2)cc1,i
CN1C(=O)c2cccn2CC1CNC(=O)CCc1ccccc1 (stereo unspecified),i
O=C(c1ccc2c(c1)OCO2)N1CCC(c2nc3c(nnn3Cc3cccc(Cl)c3)c(=O)[nH]2)CC1,i
O=C(COC(=O)C12CC3CC(CC(Cl)(C3)C1)C2)Nc1ccc([N+](=O)[O-])cc1Cl,i
COc1ccc(-c2nc3cc(NC(=O)c4ccccc4I)ccc3o2)cc1,i
N#Cc1nc(-c2ccc([N+](=O)[O-])cc2)oc1N1CCCC1,i
O=C1NCCCCCCN(C(=O)c2ccco2)[C@H]2C[C@H](C(=O)N3CCN(c4ccccn4)CC3)C[C@@H]12,25µM*
c1ccc(CN2CCC[C@H]2c2nc(-c3ccnc(N4CCOCC4)c3)no2)nc1,28µM*
COC(=O)COc1ccc(C(=O)N[C@@H]2CN(C(=O)Nc3ccc(F)cc3)CCC[C@H]2O)cc1,i
COc1ccc(C(=O)N2CCC3(CC2)NC(=O)N(c2ccc(F)cc2)N3)cc1,i
C[C@@H]1C(=O)O[C@H]2[C@H]1CC[C@@]1(C)Cc3sc(NC(=O)CCC(=O)O)nc3[C@@H](C)[C@H]21,i
c1cc(CN2CCOCC2)cc(-c2cnn3ccccc23)c1,32µM*
COc1ccc(NC(=O)c2cc3n(n2)CC(c2ccc4c(c2)OCO4)OC3)cc1Cl (stereo unspecified),25µM*
COC(=O)C1CCN(C(=O)CC[C@H]2CNC(=O)[C@@H]3[C@@H](CCN3C(C)C)N2C)CC1,i
O=C(O)CCn1ncc2cc(OCc3ccc(-c4cccc(CO)c4)cc3)ccc21,i
N#Cc1cccc(-c2cn3c(n2)N(C(=O)C2CCCO2)CCC3)c1 (stereo unspecified),32µM*
O=C(c1ccccc1)N1CCC(N2CCNC2=O)CC1,i
Cc1cccc(CC(=O)NCC2Cn3cccc3C(=O)N2C)c1 (stereo unspecified),i
Cc1ccccc1NC(=O)c1sc(N)c(C#N)c1C,i
O=C(NCc1ccc(Cl)nc1)c1ccc2ccnn2c1,35µM*
O=C(NCc1nnnn1-c1ccccc1)C1NCCc2[nH]cnc21 (stereo unspecified),i
SMILES,KDM5B inh
Fc1ccc(SCCSc2nnc(-c3ccccc3F)n2C2CC2)cc1,i
Cc1cc(=O)oc2cc(OC(=O)C(C)Oc3ccccc3Cl)ccc12 (stereo unspecified),i
COc1ccccc1-c1[nH]nc2ncc(-c3cccnc3OC)nc12,i
Cc1ccsc1CNC(=O)Cc1c(F)cccc1Cl,i
COc1ccc(OCC(=O)NCCNC(=O)c2ccccn2)cc1,i
COc1ccc(-c2cn(C)c(=O)n3cc(CN4CC[S+](=O)([O-])CC4)nc23)cn1,i
Cc1ccc(-c2nnc([C@H]3CCN(C(=O)COCC(=O)O)C3)o2)cc1,i
NCCn1cc(C(=O)NCC(c2cccnc2)N2CCCCC2)nn1 (stereo unspecified),i
COc1ccccc1NC(=O)N(C)CCc1noc(C(=O)NCc2ccccc2)n1,i
CC(CNC(=O)CCc1ccccc1)NC(=O)CCc1ccccc1 (stereo unspecified),i
CN(C)c1cccc(-c2cnc(Nc3cncnc3)c3c2CCO3)c1,i
Cn1ccc(NC(=O)c2cc(-c3ccccc3F)cc3c2OCCN3Cc2cccnc2)n1,28µM*
CC(=O)NCC(=O)N1CCCn2cc(-c3ccccc3)nc21,i
O=C1Nc2ccccc2C12CCN(S(=O)(=O)c1cccs1)C2 (stereo unspecified),i
COc1ccc(CNC(=O)[C@@H]2Cc3nc[nH]c3CN2C(=O)NC2CCCCC2)cc1,32µM*
Cn1cc(CN2CCNc3cc(Nc4ccccc4)ncc3C2)cn1,i
COc1ccc(CNC(=O)CCc2ncc(-c3ccccc3)o2)cc1,i
O=C(Cn1cccc1-c1nc(-c2ccc(F)cc2)no1)NCc1ccccc1Cl,i
CCCn1nc(C)c(-c2cc(C(=O)N3CCCC(Cc4nncn4Cc4ccccc4)C3)[nH]n2)c1C (stereo unspecified),i
O=C(Cc1ccccc1)NC1CCCc2c1[nH]c1ccccc21 (stereo unspecified),i
COCCn1ccc2c(C3=CCOCC3)nc(-c3cccc4[nH]ncc34)cc21,28µM*
O=C(NCc1nnc2ccc(-c3ccccc3)nn12)c1ccccn1,28µM*
COc1ccc(Nc2cc3c(cn2)CN(Cc2ccncc2)CCN3)cn1,i
COc1ccc2c(c1)OCC(CNC(=O)c1ccc(N3CCN(C)CC3)cc1)C2 (stereo unspecified),i
COc1cccc(-c2ccc(NC(=O)C3CCCN3C(=O)C3(C)CC3)cc2)c1 (stereo unspecified),i
SMILES,KDM5B inh
COc1ccccc1Nc1nc(N)nc(CN2CCN(c3cnccn3)CC2)n1,i
Cc1cc2oc(C(=O)Nc3cccc(Cl)c3)cc(=O)c2cc1C,i
CC(=O)Nc1ccc(CN2CCC3(C2)C(=O)Nc2ccccc23)cc1 (stereo unspecified),i
CN1C(=O)c2cccn2CC1CNC(=O)c1n[nH]c(=O)c2ccccc12 (stereo unspecified),i
COCCN1C(=O)c2ccccc2C(C(=O)Nc2ccc(OC)cc2)C12CCCC2 (stereo unspecified),16µM*
COCCCNC(=O)C1(C)CN(C)Cc2ccc(NCc3ccccc3)nc21 (stereo unspecified),32µM*
CCn1c(=O)c2ccnn2c2ccc(C(=O)O)cc21,22µM*
COC(=O)C(C)Oc1ccc2c(C)c(-c3ccc(OC)c(OC)c3)c(=O)oc2c1 (stereo unspecified),i
O=C(CN1CCN(c2ccc([N+](=O)[O-])c3cnccc23)CC1)Nc1ccc(OC(F)(F)F)cc1,i
CN(C)C[C@@H]1CN(Cc2cccnc2)C[C@H]1NC(=O)c1ccc(F)c(Cl)c1,i
O=C(Nc1ccccc1)N[C@H]1C[C@H]2C(=O)NC[C@@H](CCC(=O)N3CCN(c4ccccn4)CC3)N2C1,25µM*
COCC(=O)N1CCCN(c2nc3ncccc3o2)CC1,28µM*
CSc1ccc(NC(=O)c2cc3c(N4CCSCC4)nc(C)cn3n2)cc1,i
O=C1C(=O)N(C2CCCC2)C(=O)N1Cc1ncc(-c2ccc(Cl)cc2)o1,i
CC(C)N1CC2CCC(C1)N2Cc1ccc(-c2ccsc2)cc1,i
CO[C@H]1C[C@@H](O)C12CCN(C(=O)CCc1ccc(-c3cccs3)o1)CC2,14µM*
Cc1nc(-c2ccccc2)sc1C(=O)N1CCCC(C(=O)O)C1 (stereo unspecified),i
COc1cc(Cl)c(C)cc1NC(=O)c1cc(=O)n2c(nc3ccccc32)s1,i
CC(C)Cn1nc(C(=O)NN2C(=O)NC(c3ccccc3)(c3ccccc3)C2=O)c2ccccc2c1=O,i
O=C(COCC(=O)N1CCN(c2ccccc2)CC1)NCc1ccc2c(c1)OCO2,i
CN1c2cccnc2CN(Cc2ccccn2)CC[C@H]1CO,i
O=C(NCc1ccccc1Cl)c1ccccc1-c1ccccc1,i
CC(C)C[C@H](NC(=O)c1ccc2nc(-n3cccc3)sc2c1)C(=O)NCc1ccncc1,i
Cc1cccc(C(=O)/C=C\N(C)C)c1,i
Cc1ccc(F)cc1-n1nc(-c2c(C)nc3scc(CC(=O)NCC(C)C)n3c2=O)cc1C,28µM*
Cc1c(CCC(=O)Nc2cccc(F)c2)c(=O)oc2cc(O)ccc12,i
Cc1cn2c(=O)cc(COc3ccc(C(C)(C)C)cc3)nc2s1,i

# Source: PubChem BioAssay (National Center for Advancing Translational Sciences (NCATS))
